For orientation: AC50 means the midpoint of the concentration-response curve, whichever way the signal moves.

This is an account of results in PubChem BioAssay (EPA / NIEHS).

Results filed as inconclusive are left out. The source made the active and inactive calls. Rule for the calls, unless noted: active = hit-call score of the fitted dose curve at least 0.9, where 1 is the maximum; inconclusive = response in the unintended direction; inactive = score below 0.9.

Assay [1] concerns the target PGR (gene 5241) (UniProt P06401). As to the kind of experiment: TOX21_PR_BLA_Followup_Antagonist_ratio: Tox21 HEK293 Progesterone Receptor (PR) Antagonism Beta-lactamase Follow-Up Assay, Ratio (AID 2283934). In a few lines: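 Antagonist mode used 1 nM R5020 (final) as agonist on a beta-lactamase reporter line in HEK293T cells. Activity was taken from the substrate cleavage ratio after 16 hr exposure.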

A short description of assay [2]: TOX21_PR_BLA_Followup_Agonist_viability: Viability Assessment in the Tox21 HEK293 Progesterone Receptor (PR) Agonism Beta-lactamase Follow-Up Assay (AID 2283935).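 Note: signal loss means lower viability so actives are cytotoxic.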 In a few lines: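 Multiplexed viability counter-screen: ATP-coupled luciferase signal measured after 30 min at room temperature, following 16 hr compound treatment of PR-UAS-bla HEK293T cells grown in charcoal-stripped serum.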

Assay [3] is described as follows: TOX21_PR_BLA_Followup_Antagonist_viability: Viability Assessment in the Tox21 HEK293 Progesterone Receptor (PR) Antagonism Beta-lactamase Follow-Up Assay (AID 2283936).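 Note: hits lower the luminescence signal meaning cytotoxicity.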 The procedure, abridged:
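PR-UAS-bla HEK293T cells (3,000/well, 2% charcoal-stripped FBS) given compound plus R5020 agonist, 16 h at 37C. CellTiter-Glo added after bla read, 30 min at room temperature; luminescence loss indicates cytotoxicity.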

Assay [4] addresses PGR (gene 5241) (UniProt P06401). Put plainly: TOX21_PR_LUC_Followup_Antagonist: Tox21 HEK293 Progesterone Receptor (PR) Antagonism Luciferase Follow-Up Assay (AID 2283938).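 Note: curve fitted upward as signal gain over DMSO baseline despite antagonist label.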 In a few lines:
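Cells are grown 5 days in charcoal-stripped-FBS assay medium, plated, left 5 h, then dosed with compound and incubated 16 h. ONE-Glo reagent is added and luminescence read after 30 min.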

Assay [5] in a line: TOX21_PR_LUC_Followup_Agonist_viability: Viability Assessment in the Tox21 HEK293 Progesterone Receptor (PR) Agonism Luciferase Follow-Up Assay (AID 2283941).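 Note: loss of signal means cytotoxicity so actives lower viability.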 In a few lines:
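Luminescent ATP quantitation (CellTiter-Glo) serves as the read-out; a drop flags cytotoxic compounds. Cells are HEK293-PR-A-luc grown in 10% charcoal-stripped FBS, plated 3,000/well, and exposed to compound for 16 h.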

Assay [6] addresses Thyroid hormone receptor alpha (Rattus norvegicus) + Thyroid hormone receptor beta (Rattus norvegicus) (UniProt P18113+P63059). As to the kind of experiment: TOX21_TR_LUC_GH3_Antagonist_Followup: Tox21 GH3 Thyroid Hormone Receptor Antagonism Luciferase Follow-Up Assay (AID 2283942). In a few lines:
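Confirmatory qHTS, antagonist mode: T3 (1.0 nM final) + test cpd, 15 conc, 92 uM–5nM final, GH3 rat pituitary line, 24 h, 37C. Luc reporter, RLU vs DMSO.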

The next assay has as its target THRA (gene 7067) (UniProt P10827). As to the kind of experiment: TOX21_TRA_COA_Antagonist_Followup_ratio: Tox21 Thyroid Hormone Receptor alpha Antagonism through Coactivator Recruitment Follow-Up Assay, Ratio (AID 2283953). The procedure, abridged:
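This follow-up to the GH3 luciferase screen checks specificity in a cell-free format. It measures SRC-2 coactivator peptide binding to TRα LBD by TR-FRET and scores loss of ratio signal relative to DMSO.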

In assay [7] the target is THRB (gene 7068) (UniProt P10828). Put plainly: TOX21_TRB_BLA_Antagonist_Followup_ratio: Tox21 Thyroid Hormone Receptor beta Antagonism Beta-lactamase (BLA) Follow-Up Assay, Ratio (AID 2283958). The procedure, abridged:
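In this antagonist-mode follow-up, a stably integrated GAL4-TRβ LBD fusion drives a UAS-beta-lactamase reporter in HEK293T cells. Loss of ratio signal relative to DMSO after 18 h treatment indicates activity; parallel CellTiter-Glo flags cytotoxicity.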

Assay [8] is described as follows: TOX21_TRB_BLA_Antagonist_Followup_viability: Viability Assessment in the Tox21 Thyroid Hormone Receptor beta Antagonism Beta-lactamase (BLA) Follow-Up Assay (AID 2283961). The procedure, abridged:
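TRβ-bla HEK293T (human TRβ LBD fused to GAL4 DBD), 3,000 cells/well, 2% charcoal-stripped FBS, phenol red-free medium; 18 h compound exposure, 37C; CellTiter-Glo 30 min RT; luminescence, loss-of-signal readout.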

The target of assay [9] is THRB (gene 7068) (UniProt P10828). As to the kind of experiment: TOX21_TRB_COA_Antagonist_Followup_ratio: Tox21 Thyroid Hormone Receptor beta Antagonism through Coactivator Recruitment Follow-Up Assay, Ratio (AID 2283967). The procedure, abridged: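 Test compound was incubated with 5.0 nM GST-TRβ LBD in 0.10% BSA. Then 200 nM fluorescein-SRC-2 peptide and 2 nM terbium anti-GST antibody were added. TR-FRET (520:495 nm) was measured and normalized to DMSO and T3 controls.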
Chain of THRB (gene 7068) (P10828 whole entry, looked up, the tested form may be a part): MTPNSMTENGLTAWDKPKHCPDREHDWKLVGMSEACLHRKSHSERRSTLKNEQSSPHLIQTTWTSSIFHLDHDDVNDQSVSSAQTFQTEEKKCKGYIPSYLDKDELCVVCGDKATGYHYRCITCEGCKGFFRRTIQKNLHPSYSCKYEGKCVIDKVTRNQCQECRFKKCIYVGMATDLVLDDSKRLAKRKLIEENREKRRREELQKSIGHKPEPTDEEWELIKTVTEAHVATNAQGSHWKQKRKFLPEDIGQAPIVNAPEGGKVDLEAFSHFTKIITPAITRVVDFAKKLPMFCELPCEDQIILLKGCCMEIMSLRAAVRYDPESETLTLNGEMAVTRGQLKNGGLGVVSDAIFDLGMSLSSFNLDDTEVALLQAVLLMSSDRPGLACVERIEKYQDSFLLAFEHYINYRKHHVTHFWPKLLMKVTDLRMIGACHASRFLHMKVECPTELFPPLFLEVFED

The target in assay [10] is Retinoic acid receptor RXR-alpha (Homo sapiens) (UniProt P19793). As to the kind of experiment: TOX21_TR_RXR_BLA_Antagonist_Followup_ratio: Tox21 Thyroid Hormone Receptor beta Retinoid X Receptor alpha (RXRa) Antagonism Beta-lactamase (BLA) Follow-Up Assay, Ratio (AID 2283972). In a few lines: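 HEK293T RXRa-bla, 2% charcoal-stripped FBS medium, 16 h compound exposure at 37C, qHTS 11 conc x3. CCF4 FRET ratio ch2/ch1 (460:530), DMSO = baseline, loss-of-signal fit.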
Chain of Retinoic acid receptor RXR-alpha (Homo sapiens) (P19793 whole entry, looked up): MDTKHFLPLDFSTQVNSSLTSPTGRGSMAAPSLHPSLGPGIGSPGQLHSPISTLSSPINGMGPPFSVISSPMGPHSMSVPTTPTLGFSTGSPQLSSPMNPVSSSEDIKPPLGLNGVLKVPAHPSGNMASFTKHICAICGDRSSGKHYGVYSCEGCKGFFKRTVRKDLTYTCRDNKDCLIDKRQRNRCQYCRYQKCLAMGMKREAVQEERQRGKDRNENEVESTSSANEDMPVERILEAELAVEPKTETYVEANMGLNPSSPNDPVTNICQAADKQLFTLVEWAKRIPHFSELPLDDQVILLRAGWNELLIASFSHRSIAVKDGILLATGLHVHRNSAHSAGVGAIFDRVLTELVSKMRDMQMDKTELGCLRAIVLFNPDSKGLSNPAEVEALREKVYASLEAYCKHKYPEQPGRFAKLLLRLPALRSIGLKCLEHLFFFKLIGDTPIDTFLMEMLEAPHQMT

The nature of assay [11]: CEETOX_H295R_DOC_noMTC: CeeTox H295R High-throughput Steroidogenesis Assay for DOC, maximum tolerated concentration (MTC) filtered results only (AID 2283918; active = hit-call score of the fitted dose curve at least 0.9, where 1 is the maximum; inactive = score below 0.9). To be noted: actives raise or lower the signal. In a few lines: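 11-Deoxycorticosterone secreted by human adrenal H295R cells quantified by HPLC-MS/MS after 48 h chemical exposure (0.1% DMSO), following 48 h 10 uM forskolin prestimulation. Concentrations not filtered by MTT-derived MTC; bidirectional fitting.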

Assay [12] can be described thus: CEETOX_H295R_ESTRADIOL_noMTC: CeeTox H295R High-throughput Steroidogenesis Assay for Estradiol, maximum tolerated concentration (MTC) filtered results only (AID 2283919; active = hit-call score of the fitted dose curve at least 0.9, where 1 is the maximum; inactive = score below 0.9). To be noted: actives raise or lower the signal. In a few lines: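 H295R human adrenal cells pre-stimulated 48 h with 10 uM forskolin, then exposed 48 h to chemical (0.1% DMSO final). Estradiol in medium measured by HPLC-MS/MS after MTBE extraction and dansyl derivatization; bidirectional fit versus DMSO, concentrations not MTT-filtered.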

Assay [13] is described as follows: CEETOX_H295R_PROG_noMTC: CeeTox H295R High-throughput Steroidogenesis Assay for Progesterone (PROG), maximum tolerated concentration (MTC) filtered results only (AID 2283920; active = hit-call score of the fitted dose curve at least 0.9, where 1 is the maximum; inactive = score below 0.9). The note with it: actives raise or lower the signal. In a few lines:
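H295R cells; forskolin 10 uM x 48 h prestim; test cpd 48 h, 0.1% DMSO final; media progesterone via LC-MS/MS; bidirectional fit vs DMSO; no MTT-based MTC filter applied.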

A short description of assay [14]: CEETOX_H295R_ESTRONE_noMTC: CeeTox H295R High-throughput Steroidogenesis Assay for Estrone, maximum tolerated concentration (MTC) filtered results only (AID 2283921; active = hit-call score of the fitted dose curve at least 0.9, where 1 is the maximum; inactive = score below 0.9). The note with it: actives raise or lower the signal. The procedure, abridged:
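H295R cells prestimulated 48 h with 10 uM forskolin, then exposed 48 h to chemical in 0.1% DMSO; medium estrone measured by HPLC-MS/MS after MTBE extraction and dansyl derivatization, fitted bidirectionally versus DMSO without MTT-based MTC filtering.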

The nature of assay [15]: TOX21_PR_LUC_Followup_Antagonist_viability: Viability Assessment in the Tox21 HEK293 Progesterone Receptor (PR) Antagonism Luciferase Follow-Up Assay (AID 2283940). In a few lines: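 Cellular ATP, measured with luciferase-coupled CellTiter-Glo, served as the viability endpoint after HEK293-PR-A-luc cells were exposed to test compounds for 16 h at 37C.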
Assay [16] is described as follows: CCTE_Harrill_HTTr_Viability_DMEM_6hr: (Pilot) CCTE's 6-hour Cell Viability Assessment for the High-Throughput Transcriptomics (HTTr) Platform, in MCF-7 cells cultured in DMEM + 10% fetal bovine serum, Harrill Lab (AID 2283973; active = hit-call score of the fitted dose curve at least 0.9, where 1 is the maximum; inactive = score below 0.9). In a few lines: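 MCF-7 cells in DMEM + 10% FBS, eight-point dilution series, 6 h exposure. Membrane integrity by propidium iodide exclusion with high-content imaging; bidirectional fit versus DMSO.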

Assay [17] is described as follows: CCTE_Harrill_HTTr_Viability_DMEM_12hr: (Pilot) CCTE's 12-hour Cell Viability Assessment for the High-Throughput Transcriptomics (HTTr) Platform, in MCF-7 cells cultured in DMEM + 10% fetal bovine serum, Harrill Lab (AID 2283974; active = hit-call score of the fitted dose curve at least 0.9, where 1 is the maximum; inactive = score below 0.9). The procedure, abridged:
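MCF-7 cells in DMEM + 10% FBS exposed 12 h to an eight-point dilution series; membrane integrity scored by propidium iodide exclusion with high-content imaging, bidirectional fitting versus DMSO.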

Assay [18] is described as follows: CCTE_Harrill_HTTr_Viability_DMEM_24hr: (Pilot) CCTE's 24-hour Cell Viability Assessment for the High-Throughput Transcriptomics (HTTr) Platform, in MCF-7 cells cultured in DMEM + 10% fetal bovine serum, Harrill Lab (AID 2283975; active = hit-call score of the fitted dose curve at least 0.9, where 1 is the maximum; inactive = score below 0.9). In a few lines: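 MCF-7 cells in DMEM with 10% FBS exposed for 24 hours to an eight-point dilution series. Membrane integrity by propidium iodide exclusion with high content imaging; bidirectional fit against DMSO.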

Assay [19] is described as follows: CCTE_Harrill_HTTr_Viability_PRF_DMEM_6hr: (Pilot) CCTE's 6-hour Cell Viability Assessment for the High-Throughput Transcriptomics (HTTr) Platform, in MCF-7 cells cultured phenol red-free DMEM + 10% charcoal-stripped fetal bovine serum, Harrill Lab (AID 2283976; active = hit-call score of the fitted dose curve at least 0.9, where 1 is the maximum; inactive = score below 0.9). The procedure, abridged: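 MCF-7 cells in phenol red-free DMEM with 10% charcoal-stripped FBS exposed 6 hours to an eight-point dilution series. Propidium iodide exclusion imaged; curves fitted bidirectionally against DMSO.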

Chain of PGR (gene 5241) (P06401 whole entry, looked up): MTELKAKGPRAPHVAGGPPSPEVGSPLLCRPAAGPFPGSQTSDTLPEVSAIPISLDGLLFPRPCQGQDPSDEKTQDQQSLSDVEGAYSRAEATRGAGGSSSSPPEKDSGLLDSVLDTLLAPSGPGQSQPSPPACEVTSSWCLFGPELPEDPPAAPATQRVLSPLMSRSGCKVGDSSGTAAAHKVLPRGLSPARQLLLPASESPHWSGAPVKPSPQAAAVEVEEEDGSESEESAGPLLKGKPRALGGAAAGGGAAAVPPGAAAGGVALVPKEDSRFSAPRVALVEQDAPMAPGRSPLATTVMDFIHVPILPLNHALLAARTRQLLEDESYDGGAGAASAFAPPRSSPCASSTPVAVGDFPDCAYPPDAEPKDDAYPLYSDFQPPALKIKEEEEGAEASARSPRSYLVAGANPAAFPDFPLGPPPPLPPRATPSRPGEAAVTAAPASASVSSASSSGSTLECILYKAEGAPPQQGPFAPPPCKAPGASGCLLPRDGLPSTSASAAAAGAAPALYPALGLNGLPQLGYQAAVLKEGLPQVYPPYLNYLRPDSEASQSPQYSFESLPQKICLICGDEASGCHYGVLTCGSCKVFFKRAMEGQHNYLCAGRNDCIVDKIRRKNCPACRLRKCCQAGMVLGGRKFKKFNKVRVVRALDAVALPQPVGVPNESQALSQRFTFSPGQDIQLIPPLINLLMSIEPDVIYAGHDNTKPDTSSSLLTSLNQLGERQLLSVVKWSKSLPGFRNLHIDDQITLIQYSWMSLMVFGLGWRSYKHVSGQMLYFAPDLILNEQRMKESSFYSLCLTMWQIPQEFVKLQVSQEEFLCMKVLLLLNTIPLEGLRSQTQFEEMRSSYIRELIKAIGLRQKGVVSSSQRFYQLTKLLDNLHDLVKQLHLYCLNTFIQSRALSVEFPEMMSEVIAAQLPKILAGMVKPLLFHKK
Chain of THRA (gene 7067) (P10827 whole entry, looked up, the tested form may be a part): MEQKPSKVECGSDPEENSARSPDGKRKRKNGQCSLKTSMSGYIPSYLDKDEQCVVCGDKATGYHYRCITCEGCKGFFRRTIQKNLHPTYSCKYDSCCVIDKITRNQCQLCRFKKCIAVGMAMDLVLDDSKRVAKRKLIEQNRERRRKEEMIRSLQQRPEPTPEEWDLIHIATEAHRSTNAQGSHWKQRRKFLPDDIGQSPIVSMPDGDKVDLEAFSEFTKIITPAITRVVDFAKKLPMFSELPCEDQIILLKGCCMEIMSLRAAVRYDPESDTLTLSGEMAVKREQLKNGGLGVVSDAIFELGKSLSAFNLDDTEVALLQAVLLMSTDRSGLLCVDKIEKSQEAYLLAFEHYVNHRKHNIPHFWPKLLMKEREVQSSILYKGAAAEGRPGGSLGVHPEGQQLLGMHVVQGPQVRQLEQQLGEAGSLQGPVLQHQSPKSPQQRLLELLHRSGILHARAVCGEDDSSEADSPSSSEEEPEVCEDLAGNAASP

Consider `ClC1C(Cl)C(Cl)C(Cl)C(Cl)C1Cl` (stereo unspecified), for which the outcome (with PGR (gene 5241) [1]; in [2]; in assay [3]; in the assay with PGR (gene 5241) [4]; in assay [5]) was inactive.
Take `CC1(c2ccc(Oc3ccccc3)cc2)OC(=O)N(Nc2ccccc2)C1=O` (stereo unspecified): the figures for the AC50 in assay [6], in assay [8] and in assay [10] were 25.7 µM (active), 22 µM (active) and 28.9 µM (active), respectively. The outcome in the assay with THRA (gene 7067), with THRB (gene 7068) [7] and with THRB (gene 7068) [9] was inactive.
With `O=C(Nc1ccccc1)Nc1cnns1`, the AC50 was 25.4 µM (active) in assay [11] and 34.7 µM (active) in assay [13]. For the same compound, the compound was called inactive in assay [12] and in assay [14].
For the compound `CCS(=O)(=O)c1cccnc1S(=O)(=O)NC(=O)Nc1nc(OC)cc(OC)n1`, the values for the AC50 in [11] and in assay [13] were 7.07 µM (active) and 16.7 µM (active), respectively.
With `CCCN(CCOc1c(Cl)cc(Cl)cc1Cl)C(=O)n1ccnc1`, the half-maximal activity concentration (AC50) in the assay with PGR (gene 5241) [1] is 32.3 µM (active); in the assay with PGR (gene 5241) [4] it was 57.9 µM (active). For the same compound, the call in [2], in [3], in assay [15], in assay [5], in assay [16] and in assay [17] was inactive. In addition, the outcome in assay [18] and in assay [19] was inactive.
On to `COP(=S)(OC)Oc1ccc([N+](=O)[O-])cc1`, for which the AC50 in the assay with PGR (gene 5241) [1] was 38.4 µM (active); with PGR (gene 5241) [4], 33.5 µM (active). For the same compound, the compound was called inactive in assay [2], in assay [3], in assay [15] and in assay [5].
As to `O=C(O)C(F)(F)C(F)(F)C(F)(F)C(F)(F)C(F)(F)C(F)(F)C(F)(F)F`, the outcome in assay [16], in assay [17], in [18] and in [19] was inactive.
Regarding `O=S(=O)(O)C(F)(F)C(F)(F)C(F)(F)C(F)(F)C(F)(F)C(F)(F)C(F)(F)C(F)(F)F`, the outcome in [16], in [17], in assay [18] and in [19] was inactive.
